This note sets out measurements from PubChem BioAssay (NCI).

About 83,000 compounds went through this panel and 20% of them were active in at least one assay; those are over-represented in the sample as a whole.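 Single-concentration screen, 48 h exposure, 96-well plates. Endpoint: percent growth. Below 10 = active.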 Active and inactive are the calls of the source.

The test system of this assay is SW-620 colon. Description: NCI-60 one-dose screen, 48 h (100 = growth as untreated, 0 = no growth, -100 = all killed). The settings on record: 10 µM unless noted. As for the experimental part: Growth inhibition of the SW-620 human tumor cell line is measured as a screen for anti-cancer activity. Cells are grown in 96 well plates and exposed to the test compound for 48 hours. Compounds are tested at a single concentration, which is 10^-5 M for most compounds. The reported endpoint is percent growth (GI% or GIPRCNT), where numbers from 0 - 100% represent growth inhibition, and numbers from -100% - 0 represent cell death. For example, a value of 40 represents 60% growth inhibition. A value of 0 means no net growth occurred over the course of the experiment. A value of -40 indicates 40% of cells at the beginning of the experiment died by the end of the experiment. A value of -100 means all cells are dead at the end of the experiment.
NCI-60 Human Tumor Cell Lines Screen was performed using the standard one-dose NCI protocol, which is described in more detail at https://dtp.cancer.gov/discovery_development/nci-60/default.htm.
Compounds with GIPRCNT values below 10 were considered active. Activity score was based on GIPRCNT using the following formula: […]
Score is 0 for GIPRCNT values of 100 or above, 50 for GIPRCNT values of 0, and 100 for GIPRCNT values of -100.
Turning to `Oc1ccc(-c2nc3ccc(/C(=N\N=C\c4ccc(Cl)cc4)c4ccccc4)cc3[nH]2)cc1`, the growth was 88.5% (inactive). The same measure for `O=C(/C=C/c1cccc(C(F)(F)F)c1)Nc1cccc(C(F)(F)F)c1`: 33.5% (inactive); for `COc1cc(/C=C2/C(=O)Nc3ccc(Cl)cc32)ccc1OCc1ccc(Cl)cc1`: 59.7% (inactive). Turning to `N#Cc1c(-c2cccs2)c(C#N)c(=O)n(Cc2nc3ccccc3[nH]2)c1N`, the growth was 95.6% (inactive).

`COc1ccc2c(c1)c(-c1nc(N)nnc1-c1c[nH]c3ccccc13)cn2C`: the growth was 17.2% (inactive). As for `NC1[C@H]2CN(c3cnc(C(=O)Nc4cc(F)cc5cccnc45)cn3)C[C@@H]12` (stereo not given in full), the growth was 47.6% (inactive). For `CN1CCN(Cc2ccc(NC(=O)c3cncc(C#Cc4cnc5ccc(NCCO)nn45)c3)cc2C(F)(F)F)CC1`, the growth was -13.2% (active).

As to `Clc1ccc2c(N/N=C/c3c[nH]c4ccccc34)ccnc2c1`, the growth is -74.8% (active). With `CCCCCc1ccc(S(=O)(=O)Nc2cc(-c3csc(N)n3)ccc2OC)cc1` the figure was 110% (inactive); with `C#CCN(C)CCCOc1ccc(NC(=O)CCCCCCC(=O)NO)cc1Cl`, 11.7% (inactive); with `CC(=O)Nc1cc(N2CCOCC2)c2nc(NC(=O)c3[nH]c(C)c(Cl)c3Cl)sc2c1`, 84.4% (inactive). With `COc1ccccc1/C=C1\Oc2ccc(O)c(O)c2C1=O` the figure was 105% (inactive); with `N#Cc1c(-c2cccs2)cc(-c2cnccn2)nc1SCC(=O)N/N=C/c1ccncc1`, 112% (inactive); with `CC1=C(C)C(=O)C(Nc2cccc(C(=O)OC(C)(C)C)c2)=CC1=O`, 94.8% (inactive). For the compound `CCCCCC[n+]1ccc(SCC(=O)n2ccc3ccccc32)c2ccccc21`, the growth is 92.1% (inactive). With `Cc1ccc2c(n1)C(=O)C(Cl)=C(Nc1cc(C(F)(F)F)cc(C(F)(F)F)c1)C2=O` the figure was 2.41% (active); with `CCN(CC)c1ccc(/C=N/NC(=O)c2ccc(NS(C)(=O)=O)cc2)cc1`, 40.5% (inactive).

As for `COc1ccc(C2c3[nH]c4ccc(Cl)cc4c3CCN2c2oc(CO)nc2C#N)cc1` (stereo not given), the growth was 32.9% (inactive). The same measure for `O=C(COc1ccc(/C=C2\C(=O)Nc3ccc(Cl)cc32)cc1)Nc1ccc(Cl)cc1`: 45.5% (inactive); for `Cc1[nH]c(C(=O)Nc2ccccc2OCc2cccc(C(=O)NC3CCCNC3)c2)c(Cl)c1Cl` (stereo not given): -68.8% (active); for `O=C(CSc1nnc(-c2ccc(Cl)cc2)n1-c1ccccc1)Nc1ccc(Cl)cc1`: 58.6% (inactive). The same measure for `Cc1ccc(/C(N)=N/C(N)=N/c2nc3ccccc3s2)cc1`: 107% (inactive). The same measure for `O=C(/C=C/c1csc(Br)n1)NO`: 10.2% (inactive). Regarding `OCC(Nc1ncnc2ccc(-c3cnc4cnccn34)cc12)c1ccccc1` (stereo not given), the growth is 105% (inactive).

With `CC(C)(C)Nc1nc2c(OCCc3ccccc3)cccn2c1-c1cccc(Oc2ccccc2)c1`, the growth was 23.5% (inactive). The same measure for `C#CCOc1ccc(/C=N/Nc2nc(-c3ccc(OC)cc3)cs2)cc1`: 93.3% (inactive). In the case of `CC1=C(C)C(=O)C(Nc2ccc3c(c2)OCO3)=C(Br)C1=O`, the growth is 107% (inactive). Take `O=C(CSc1nnc(-c2cccs2)n1-c1ccccc1)Nc1ccccc1F`: the growth is 69.3% (inactive). With `CC1(C)CC[C@]2(C(=O)O)CC[C@]3(C)C(=CC[C@@H]4[C@@]5(C)CC[C@H](NOCCCN)C(C)(C)[C@@H]5CC[C@]43C)[C@@H]2C1` the figure was 83.8% (inactive); with `CCOC(=O)c1c(NC(=O)c2ccc(C(F)(F)F)cc2)sc2c(CN3CCN(C)CC3)c(O)ccc12`, -71.2% (active); with `CN1CCN(c2ccc(Nc3nc(NCCCNS(=O)(=O)c4cccc(F)c4)c4sccc4n3)cc2)CC1`, 46.5% (inactive).

Turning to `CC(Nc1ncnc2ccc(-c3cnc(N)nc3)cc12)c1ccccc1` (stereo not given), the growth was 67.4% (inactive).

As to `O=C(NCCNc1cc(-c2cn(-c3ccccc3)nc2-c2cccc(O)c2)ccn1)Nc1cc(C(F)(F)F)cc(C(F)(F)F)c1`, the growth was 101% (inactive). As for `Clc1ccc2[nH]cc(-c3nn4cc(-c5ccncc5)nc4s3)c2c1`, the growth was 50.7% (inactive). With `CN1CCN(c2ccc(Nc3nc(NCCNS(=O)(=O)c4ccc(Cl)cc4)c4sccc4n3)cc2)CC1` the figure was 94.7% (inactive). As for `Cc1nc(/N=C(N)/N=C(\N)c2cccc(Br)c2)sc1C`, the growth was 33% (inactive). With `O=C(CSc1nc2ccccc2c(=O)n1-c1ccccc1)N/N=C/c1ccc(Oc2ccc(Cl)cc2)cc1` the figure was 43.1% (inactive); with `COc1cc2oc(-c3cccc(NC(=O)[C@@H](N)C(C)C)c3)cc(=O)c2c(OC)c1OC`, 105% (inactive); with `O=C1[C@@H]2Cc3c([nH]c4ccccc34)[C@@H](c3ccc(Cl)cc3)N2C(=O)CN1C1CCN(Cc2c(F)cccc2F)CC1`, 48.6% (inactive).

With `CN(C)c1ccc(/C=N/Nc2nc(N/N=C/c3ccc(N(C)C)cc3)nc(N3CCCCC3)n2)cc1`, the growth was 64.2% (inactive).
